# Test results published in the supplement of paper PMC4466140.
# Experiments:
# Test in all cases: SPOT peptide array binding signal intensity (averaged, normalized) (arbitrary units (background-subtracted, floor 0; scale differs between SH3 domains)); higher = stronger binding of the SH3 domain to the peptide
# [1] = target: AgAbp1
# Method: (§1)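 GST-tagged SH3 domains from S. cerevisiae (Sc), A. gossypii (Ag), C. albicans (Ca) and S. pombe (Sp) were incubated at 10 ug/ml overnight at 4 C on cellulose SPOT membranes carrying 292 synthetic 15-mer peptides mined from the S. cerevisiae proteome (cysteines replaced by serines). Binding was detected with anti-GST antibody, HRP secondary and chemiluminescence, quantified with Genespotter, and reported as normalized spot intensities averaged over biological replicates.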
# [2] = target: AgBbc1
# Method: as §1
# [3] = target: AgBem1-D1
# Method: as §1
# [4] = target: AgBzz1-D1
# Method: as §1
# [5] = target: AgBzz1-D2
# Method: as §1
# [6] = target: AgCyk3
# Method: as §1
# [7] = target: AgFus1
# Method: as §1
# [8] = target: AgHof1
# Method: as §1
# [9] = target: AgHse1
# Method: as §1
# [10] = target: AgLsb1
# Method: as §1
# [11] = target: AgLsb4
# Method: as §1
# [12] = target: AgMyo5
# Method: as §1
# [13] = target: AgNbp2
# Method: as §1
# [14] = target: AgRvs167
# Method: as §1
# [15] = target: AgSho1
# Method: as §1
# [16] = target: AgSla1-D1-D2
# Method: as §1
# [17] = target: AgSla1-D3
# Method: as §1
# [18] = target: CaAbp1-D1
# Method: as §1
# [19] = target: CaAbp1-D2
# Method: as §1
# [20] = target: CaBbc1
# Method: as §1
# [21] = target: CaBem1-D1
# Method: as §1
# [22] = target: CaBzz1-D1
# Method: as §1
# [23] = target: CaBzz1-D2
# Method: as §1
# [24] = target: CaCyk3
# Method: as §1
# [25] = target: CaFus1
# Method: as §1
# [26] = target: CaHof1
# Method: as §1
# [27] = target: CaHse1
# Method: as §1
# [28] = target: CaLsb1
# Method: as §1
# [29] = target: CaLsb4
# Method: as §1
# [30] = target: CaMyo5
# Method: as §1
# [31] = target: CaNbp2
# Method: as §1
# [32] = target: CaRvs167
# Method: as §1
# [33] = target: CaRvs167-3
# Method: as §1
# [34] = target: CaSho1
# Method: as §1
# [35] = target: CaSla1-D1-D2
# Method: as §1
# [36] = target: CaSla1-D3
# Method: as §1
# [37] = target: ScAbp1
# Method: as §1
# [38] = target: ScBbc1
# Method: as §1
# [39] = target: ScBem1-D1
# Method: as §1
# [40] = target: ScBzz1-D1
# Method: as §1
# [41] = target: ScBzz1-D2
# Method: as §1
# [42] = target: ScCyk3
# Method: as §1
# [43] = target: ScFus1
# Method: as §1
# [44] = target: ScHof1
# Method: as §1
# [45] = target: ScHse1
# Method: as §1
# [46] = target: ScLsb1
# Method: as §1
# [47] = target: ScLsb2
# Method: as §1
# [48] = target: ScLsb3
# Method: as §1
# [49] = target: ScLsb4
# Method: as §1
# [50] = target: ScMyo3
# Method: as §1
# [51] = target: ScMyo5
# Method: as §1
# [52] = target: ScNbp2
# Method: as §1
# [53] = target: ScPex13
# Method: as §1
# [54] = target: ScRvs167
# Method: as §1
# [55] = target: ScSho1
# Method: as §1
# [56] = target: ScSla1-D1-D2
# Method: as §1
# [57] = target: ScSla1-D3
# Method: as §1
# [58] = target: SpAbp1-D1
# Method: as §1
# [59] = target: SpBbc1
# Method: as §1
# [60] = target: SpBzz1-D1
# Method: as §1
# [61] = target: SpBzz1-D2
# Method: as §1
# [62] = target: SpCyk3
# Method: as §1
# [63] = target: SpHof1
# Method: as §1
# [64] = target: SpHof1-2
# Method: as §1
# [65] = target: SpHof1-3
# Method: as §1
# [66] = target: SpHse1
# Method: as §1
# [67] = target: SpLsb1
# Method: as §1
# [68] = target: SpLsb4
# Method: as §1
# [69] = target: SpMyo1
# Method: as §1
# [70] = target: SpNbp2
# Method: as §1
# [71] = target: SpPex13
# Method: as §1
# [72] = target: SpRvs167
# Method: as §1
# [73] = target: SpSla1-D1-D2
# Method: as §1
# [74] = target: SpSla1-D3
# Method: as §1
binder,measurement,setting,value
NLKKRPPTAPQRKIS,SPOT peptide array binding signal intensity,[1],2190
same,SPOT peptide array binding signal intensity,[2],265
same,SPOT peptide array binding signal intensity,[3],28.5
same,SPOT peptide array binding signal intensity,[4],277
same,SPOT peptide array binding signal intensity,[5],199
same,SPOT peptide array binding signal intensity,[6],≤ 0
same,SPOT peptide array binding signal intensity,[7],110
same,SPOT peptide array binding signal intensity,[8],60
same,SPOT peptide array binding signal intensity,[9],1520
same,SPOT peptide array binding signal intensity,[10],2.25
same,SPOT peptide array binding signal intensity,[11],109
same,SPOT peptide array binding signal intensity,[12],≤ 0
same,SPOT peptide array binding signal intensity,[13],245
same,SPOT peptide array binding signal intensity,[14],13.5
same,SPOT peptide array binding signal intensity,[15],33.5
same,SPOT peptide array binding signal intensity,[16],370
same,SPOT peptide array binding signal intensity,[17],28.2
same,SPOT peptide array binding signal intensity,[18],5270
same,SPOT peptide array binding signal intensity,[19],6470
same,SPOT peptide array binding signal intensity,[20],646
same,SPOT peptide array binding signal intensity,[21],48.5
same,SPOT peptide array binding signal intensity,[22],727
same,SPOT peptide array binding signal intensity,[23],2010
same,SPOT peptide array binding signal intensity,[24],3
same,SPOT peptide array binding signal intensity,[25],254
same,SPOT peptide array binding signal intensity,[26],1
same,SPOT peptide array binding signal intensity,[27],34.5
same,SPOT peptide array binding signal intensity,[28],≤ 0
same,SPOT peptide array binding signal intensity,[29],942
same,SPOT peptide array binding signal intensity,[30],4.5
same,SPOT peptide array binding signal intensity,[31],764
same,SPOT peptide array binding signal intensity,[32],32
same,SPOT peptide array binding signal intensity,[33],67.8
same,SPOT peptide array binding signal intensity,[34],170
same,SPOT peptide array binding signal intensity,[35],1470
same,SPOT peptide array binding signal intensity,[36],6.5
same,SPOT peptide array binding signal intensity,[37],2890
same,SPOT peptide array binding signal intensity,[38],56.8
same,SPOT peptide array binding signal intensity,[39],8
same,SPOT peptide array binding signal intensity,[40],258
same,SPOT peptide array binding signal intensity,[41],34
same,SPOT peptide array binding signal intensity,[42],13
same,SPOT peptide array binding signal intensity,[43],80
same,SPOT peptide array binding signal intensity,[44],2.75
same,SPOT peptide array binding signal intensity,[45],1640
same,SPOT peptide array binding signal intensity,[46],32.5
same,SPOT peptide array binding signal intensity,[47],3.5
same,SPOT peptide array binding signal intensity,[48],2500
same,SPOT peptide array binding signal intensity,[49],100
same,SPOT peptide array binding signal intensity,[50],9.5
same,SPOT peptide array binding signal intensity,[51],6.5
same,SPOT peptide array binding signal intensity,[52],578
same,SPOT peptide array binding signal intensity,[53],1.75
same,SPOT peptide array binding signal intensity,[54],708
same,SPOT peptide array binding signal intensity,[55],367
same,SPOT peptide array binding signal intensity,[56],1690
same,SPOT peptide array binding signal intensity,[57],8.25
same,SPOT peptide array binding signal intensity,[58],2030
same,SPOT peptide array binding signal intensity,[59],11
same,SPOT peptide array binding signal intensity,[60],641
same,SPOT peptide array binding signal intensity,[61],8.5
same,SPOT peptide array binding signal intensity,[62],≤ 0
same,SPOT peptide array binding signal intensity,[63],192
same,SPOT peptide array binding signal intensity,[64],12.8
same,SPOT peptide array binding signal intensity,[65],77.2
same,SPOT peptide array binding signal intensity,[66],1160
same,SPOT peptide array binding signal intensity,[67],9
same,SPOT peptide array binding signal intensity,[68],2350
same,SPOT peptide array binding signal intensity,[69],10.2
same,SPOT peptide array binding signal intensity,[70],303
same,SPOT peptide array binding signal intensity,[71],6
same,SPOT peptide array binding signal intensity,[72],539
same,SPOT peptide array binding signal intensity,[73],13
same,SPOT peptide array binding signal intensity,[74],6
